Screening data from PubChem.
Mcl1 Bid PPI = disrupts binding of human Mcl-1 to Bid peptide. Q07820. 220,000 compounds, 0.97% hits. inhibition, % at 21.7 µM. TR-FRET Mcl-1/Bid-Dy647 peptide binding, 1536-well. AID 1021;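 active = compounds that cut the binding signal by more than half at the single screening dose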;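 also: His-tagged Mcl-1 with europium anti-His antibody binding Bid BH3 peptide; 0% = Mcl-1 plus peptide wells and 100% = peptide-only wells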
Target sequence (Q07820 whole entry, looked up): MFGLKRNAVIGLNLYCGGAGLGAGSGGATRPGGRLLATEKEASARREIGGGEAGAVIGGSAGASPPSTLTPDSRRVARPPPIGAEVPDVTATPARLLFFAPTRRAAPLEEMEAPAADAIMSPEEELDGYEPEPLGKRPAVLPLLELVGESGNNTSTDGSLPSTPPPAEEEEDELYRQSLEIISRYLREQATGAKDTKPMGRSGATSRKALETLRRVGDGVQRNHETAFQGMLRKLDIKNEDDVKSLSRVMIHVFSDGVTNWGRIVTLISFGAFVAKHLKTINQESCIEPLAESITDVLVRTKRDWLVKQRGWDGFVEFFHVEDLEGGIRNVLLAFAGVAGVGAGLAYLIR
Mcl-1 Bim block = disrupts Bim peptide binding to human Mcl-1; Bead-based flow cytometry, Bim peptide-Mcl-1 binding; 190,000 compounds, 0.1% hits; Q07820; inhibition, % at 10 µM; AID 1009; in the data active = inhibition above about 40%;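 also: 0% = no compound tracer wells and 100% = peptide blocker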
zVAD death inh = blocks zVAD induced death of L929 cells; L929 zVAD necroptosis rescue, ATP luminescence, 24 h; with zVAD 60 µM; viability rescue, % at 10 µM; 220,000 compounds, 0.38% hits; AID 1377;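 active = activation, scaled between plate controls, above about 75%, limit read from the data; inactive = activation under that limit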;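 also: 0% = zVAD with DMSO and 100% = DMSO alone without zVAD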
Mcl1-Noxa inh = Mcl-1/Noxa interaction inhibition | Q07820 | TR-FRET Mcl-1/Noxa peptide binding, 2 h | inhibition, % at 21.7 µM | 220,000 compounds, 1.5% hits | AID 1022;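 active = compounds that cut the protein-peptide binding signal by more than 50% relative to plate controls in a single-dose test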;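 also: His-tagged Mcl-1 with rhodamine Noxa BH3 peptide and terbium anti-His antibody; 0% = Mcl-1 plus Noxa peptide wells and 100% = peptide-only wells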
TNF death inh = TNF-alpha cell death inhibition in Jurkat FADD-/- cells; Jurkat FADD-/- TNF necroptosis rescue, ATP luminescence, 24 h; 0 = TNF only, 100 = no-TNF cells; activation (protection from cell death), % at 10 µM; 220,000 compounds, 0.068% hits;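 active = activation, meaning protection from cell death, of at least 50% relative to plate controls; inactive = activation below 50%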;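 also: necroptosis triggered by 40 ng/mL TNF-alpha added together with compound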
MCL1-BIM inh = disrupts human MCL1 binding to BIM-BH3 peptide; GST-MCL1 / FITC-Bim-BH3 fluorescence polarization; inhibition, % at 10.9 µM; 320,000 compounds, 0.68% hits; AID 2057;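 active = inhibition above the mean inhibition of all tested compounds plus 3 SD, set per campaign, cut at about 40% in these data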;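 also: 0% = DMSO wells and 100% = unlabeled Bim-BH3 peptide control; higher means more loss of mP so more displacement of Bim peptide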
Active calls of the source: *; / = no result given. An excerpt weighted towards active compounds, which were near 2.4% of everything screened.

SMILES	Mcl1 Bid PPI	Mcl-1 Bim block	zVAD death inh	Mcl1-Noxa inh	TNF death inh	MCL1-BIM inh
CC(=O)N1CCCN(Cc2cn(-c3ccc(C)cc3)nc2-c2ccc(F)cc2)CC1	56*	14	6	34	3	-3
Cc1cc(N2C(=O)C=CC2=O)c([N+](=O)[O-])cc1C	57*	-12	1	50	0	20
COc1cc(/C=C2\SC(=S)N(CC(=O)Nc3ccc(O)cc3)C2=O)cc(OC)c1OC	-17	0	3	77*	4	/
Clc1nc(-c2cccnc2)nc2scc(-c3ccccc3)c12	5	-4	2	-5	-4	2
COc1cc(/C=C(\C#N)c2nc3ccccc3[nH]2)cc(Br)c1OCc1ccccc1	9	-3	3	30	-4	-31
Cn1nc(-c2ccc(Cl)cc2)c2cc(C(=O)NCCN3CCOCC3)sc21	94*	3	4	11	2	0
CC(CCc1ccccc1)NS(=O)(=O)c1ccccc1F (stereo not drawn)	/	/	/	/	/	1
Cc1ccc(OCCCCn2cnc3ccccc32)c(C)c1	54*	1	0	28	-5	0
COc1cc(/C=N/NC(=O)C2C3CCCCC32C)cc(Br)c1O (stereo not drawn)	-13	-6	0	51*	3	2
COc1ccc(NC(=S)Nc2ccccc2)cn1	-54	-1	0	5	-1	14
COC(CNC(=O)c1ccc2nc(-c3cccs3)c(-c3cccs3)nc2c1)OC	94*	-1	3	-22	2	-9
FC(F)c1nc2ccccc2[nH]1	-4	-2	4	-16	1	-5
CC(C)(C)NCCOCCOc1ccccc1-c1ccccc1	56*	-2	-1	4	4	-16
O=[N+]([O-])c1ccc2nc(SCc3cn4cc(Cl)ccc4n3)[nH]c2c1	31	-2	1	51*	2	-4
COc1ccc(-c2cc(=O)c3c(O)c(OC)c(O)cc3o2)cc1	-1	-1	1	7	-4	0
CCN1CCN(Cc2ccc(NC(=O)c3cc(NC(=O)c4nccnc4N)cc(OC)c3)cc2C(F)(F)F)CC1	-50	/	74	28	-26	0
CCOC(=O)C1=C(O)/C(=C/c2cc(OC)c(O)c(OC)c2)SC1=Nc1ccc(OC)cc1	-4	-1	6	75*	-7	/
COCCn1c(C(=O)N2CCCC2)cc2c1C[C@H]1CN(C(=O)c3ccccc3)[C@@](Cc3ccc(F)cc3)(C(=O)OC)[C@@H]21	-15	-2	-1	8	-2	-2
CC(=O)Nc1nonc1-c1nc2ccccc2n1CC1CC1	-3	-4	0	6	-2	5
COc1cc(C(c2nnnn2C2CCCC2)N2CCc3ccccc3C2)ccc1O (stereo not drawn)	9	0	0	77*	2	11
Cc1ccc(C)c(N2CCN(C(=O)CCC(=O)Nc3nnc(C(F)(F)F)s3)CC2)c1	/	/	/	/	/	6
CCc1ccc(S(=O)(=O)/N=C2/C=C(Sc3ncn[nH]3)C(=O)c3ccccc32)cc1	40	1	2	101*	-7	32
CN1c2ccccc2C(C)(C)[C@]12C=Cc1cc(O)ccc1O2	-67	0	0	46	-12	15
Cc1ccc(C(=O)Nc2nc(-c3ccc([N+](=O)[O-])cc3)cs2)o1	56*	-1	/	65*	0	10
CN1CCc2c(sc(/N=C/c3ccco3)c2C(N)=O)C1	-20	-2	0	0	-11	46*
SMILES	Mcl1 Bid PPI	Mcl-1 Bim block	zVAD death inh	Mcl1-Noxa inh	TNF death inh	MCL1-BIM inh
CCn1c2ccccc2c2cc(NC(=O)CNCc3ccccc3OC)ccc21	/	/	/	/	/	2
O=[N+]([O-])c1ccc(O)c2cccnc12	-38	-1	1	25	-1	48*
c1ccc(CCNc2nc3ccccc3n3nnnc23)cc1	0	1	1	12	-1	5
Cc1ccc(-n2c(C)nc3oc4ccccc4c(=O)c3c2=O)cc1	-8	0	0	65*	-4	21
N#Cc1c(NC(=O)c2ccncc2)sc2c1CCC2	-45	0	0	69*	-4	30
CSc1ccc(CCNC(=O)CSc2ccsc2[N+](=O)[O-])cc1	-37	-1	0	8	-1	23
COC1=C/C(=C/c2c(N)n3nc(-c4ccc(C)cc4)sc3nc2=O)C=CC1=O	27	3	56	84*	0	/
O=C(CSc1nc2ncc(Br)cc2[nH]1)c1cccc([N+](=O)[O-])c1	-81	-2	4	64*	1	-8
COC(=O)Cn1cnc2c(oc3ccccc32)c1=O	/	/	/	/	/	0
O=C1Nc2ccccc2N(O)N1c1cc(-c2ccccc2)[nH]n1	-16	-1	0	0	1	6
Cc1c(NS(=O)(=O)c2cc(NC(=O)CCN3CCCC(C)C3)ccc2Cl)c(=O)n(-c2ccccc2)n1C (stereo not drawn)	-22	0	1	78*	1	14
COC(=O)c1ccc(COc2cccc3c2CCN(Cc2ccccc2)C3=O)o1	-2	0	0	-8	-2	0
O=C(COC(=O)/C=C/c1ccccc1)NC(=O)NCc1ccccc1	/	/	/	/	/	-5
CCCNc1c(NC(=O)C2CCC(C)CC2)c(=O)oc2ccccc12 (stereo not drawn)	/	/	/	/	/	-4
Cc1sc2ncnc(SCc3ccc(C(=O)O)cc3)c2c1C	8	-3	3	19	1	-4
O=C(NN1C(=O)/C(=C/c2ccc(O)c([N+](=O)[O-])c2)SC1=S)c1ccccc1Cl	0	2	2	32	-1	-32
CC1CCCCC1NC(=O)C1CCN(S(=O)(=O)c2cccc3nonc23)CC1 (stereo not drawn)	/	/	/	/	/	6
O=C(CSc1nnc2c(n1)[nH]c1ccccc12)NCc1ccco1	-27	-6	1	73*	-1	13
O=C(Nc1ccc2oc(=O)ccc2c1)c1ccc(-c2ccc(Cl)cc2)o1	56*	-7	3	-15	0	2
CSc1ccc(/C=N/Nc2cccc(C(=O)O)c2)cc1	19	-1	1	99*	0	/
COc1ccc(/C=C/C(=O)c2ccc(NC3=NCCCS3)cc2)cc1OC	-19	5	-1	51*	-15	0
COc1cc([N+](=O)[O-])cc(/C=N/NC(=O)Cn2nccc2C)c1O	-87	/	0	-57	-1	3
CCc1noc(C)c1C(=O)Nc1cc(S(=O)(=O)N(CC)CC)ccc1N1CCOCC1	/	/	/	/	/	1
Oc1cccc(Nc2nc(NCC3CCCO3)c3ccccc3n2)c1 (stereo not drawn)	9	0	3	58*	-2	5
CCc1ccc(C(=O)/C=C/NCc2ccc(F)cc2)cc1	53*	-10	3	13	2	-2
